Hits are enriched below; roughly 1.8% of the tested compounds scored in any of these assays.
LGR2 antag = inhibitors of bursicon-induced LGR2 CRE-luciferase signal, primary screen, cell-based, HEK293, CRE-luciferase reporter, bursicon stimulation; bursicon-stimulated, 4 h; hit rate 0.35% among 380,000; Drosophila bursicon receptor LGR2 (rickets); inhibition, % at 9.99 µM;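 active = drop in luminescence signal, shown as inhibition above about 50% in the replicate tests, limit read from the data, passing the limit was not always enough; inconclusive = probably only some replicates passing the limit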;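 note: agonist challenge used bursicon conditioned medium at about half maximal strength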
F508del corr = F508del CFTR correction, initial screen, CFBE line, single point | CFBE cells, YFP halide quenching; stimulated with forskolin plus potentiator P3; % fluorescence drop versus neutral controls | activity (quench increase), % at 7.58 µM | hit rate 0.36% among 350,000 | AID 720511, 2013;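 active = mean added fluorescence quench of at least 8% versus neutral control, with both replicates also reaching 8%; inconclusive = only one of the mean or replicate conditions met; inactive = mean below 8% and not both replicates reaching 8%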;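 note: cells transiently co-express mutant CFTR-F508del with the halide-sensitive YFP; corrector assay measuring rescue of mutant channel to the surface after 24 h compound exposure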
RAD54 branch = inhibitors of human RAD54 branch migration, primary screen, biochemical, fluorescence, single point; inhibition, % at 10.4 µM; RAD54 Holliday junction branch migration, FAM/BHQ fluorescence; hit rate 0.14% among 360,000;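 active = mean normalized replicate activity at least 40 and at least half of replicates scoring 40 or more; inconclusive = only one of the two criteria met; inactive = mean below 40 and under half of replicates reaching 40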;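 note: inhibitors cause a drop in the FAM fluorescence signal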
RAD52 anneal inh = RAD52 DNA annealing inhibitors, primary screen, biochemical, FRET, single point, set 2 | DNA repair protein RAD52 homolog (Homo sapiens), P43351 | recombinant RAD52 DNA annealing, FRET fluorescence | inhibition, % at 18.7 µM | hit rate 0.46% among 360,000 | AID 651710, 2012;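 active = every replicate showing at least 50% inhibition; inconclusive = mean inhibition at least 50% but not in every replicate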
Target sequence (P43351 whole entry, looked up): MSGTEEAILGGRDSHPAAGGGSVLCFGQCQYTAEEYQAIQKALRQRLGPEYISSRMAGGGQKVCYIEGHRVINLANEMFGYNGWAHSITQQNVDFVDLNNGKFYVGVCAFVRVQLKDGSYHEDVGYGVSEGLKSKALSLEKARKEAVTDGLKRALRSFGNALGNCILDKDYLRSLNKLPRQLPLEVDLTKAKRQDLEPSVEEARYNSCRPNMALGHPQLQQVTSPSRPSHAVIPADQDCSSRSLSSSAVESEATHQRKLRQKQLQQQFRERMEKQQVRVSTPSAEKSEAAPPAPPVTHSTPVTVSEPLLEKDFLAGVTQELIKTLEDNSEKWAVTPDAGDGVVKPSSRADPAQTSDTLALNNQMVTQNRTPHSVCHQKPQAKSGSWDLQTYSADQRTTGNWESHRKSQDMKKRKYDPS
EWS-Fli inh = EWS/Fli-driven NR0B1 reporter inhibitors, primary screen, A673 cells, NR0B1 luciferase, luminescence, MLPCN library | hit rate 0.67% among 350,000 | viability-normalised | inhibition, % at 12.6 µM | AID 651661, 2012;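 active = mean inhibition of at least 50% after viability correction, with every replicate also passing that limit; inconclusive = mean reaches 50% but only one of two replicates passes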;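 note: firefly luciferase signal divided by Alamar Blue viability fluorescence both relative to DMSO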
INS-1E GSIS act = GLuc luminescence reporter in INS-1E cells, primary screen for activators of glucose-dependent secretion of insulin. INS-1E GLuc reporter insulin secretion, 2-3 h. activation, % at 16.6 µM. hit rate 0.61% among 370,000. AID 743287, 2014;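 active = lowest replicate activation of at least 40%, so every replicate reaches that level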
Numbers stand for hits; i = inactive; ? = inconclusive; nt = no result shown.

SMILES | LGR2 antag | F508del corr | RAD54 branch | RAD52 anneal inh | EWS-Fli inh | INS-1E GSIS act
COc1ccc(C(C)=O)cc1COC(=O)c1ccc2c(c1)OCO2 | nt | nt | i | nt | nt | i
COc1ccc(C#Cc2c(-c3ccc(OC)cc3)oc3ccc(-c4ccc(OC)cc4)cc23)cc1 | i | i | i | i | i | i
COCCNC(=O)C1Cc2cc(S(=O)(=O)N3CCCC3)ccc2N1C(C)=O (centres undefined) | i | i | i | i | i | i
COc1ccc(OCC(=O)NNC(=O)Cn2c(=O)cnc3ccccc32)cc1 | i | i | i | i | i | 76
O=C(CN1C(=O)c2ccccc2S1(=O)=O)c1ccc(OC(F)F)cc1 | nt | nt | i | nt | nt | nt
COc1ccc(C(=O)Nc2nc3ccccc3s2)cc1 | i | i | i | i | 61.1 | i
CN1CCN(c2ccc(NC(=O)COc3ccccc3[N+](=O)[O-])cc2)CC1 | i | i | nt | i | i | i
CN(C)CCN=Cc1c(O)n(Cc2ccccc2)c(=O)c2ccccc12 | i | i | i | i | i | i
COCCCNC(=O)c1cc2c(=O)n(C)c3ccccc3c2n1C | i | i | i | i | i | i
C[C@H](CO)N1C[C@H](C)[C@@H](CN(C)Cc2ccc(-c3ccccc3)cc2)Oc2ncc(-c3cccnc3)cc2C1=O | i | i | i | i | 69 | i
Cn1c(SCC(=O)c2c(N)n(C)c(=O)n(C)c2=O)nnc1-c1ccc(F)cc1 | i | nt | nt | nt | nt | i
C[C@@H]1CCCCO[C@@H](CN(C)CC2CCCCC2)[C@H](C)CN([C@@H](C)CO)C(=O)c2cc(NC(=O)Nc3cccc4ccccc34)ccc2O1 | i | i | i | i | 93.8 | i
C[C@H]1[C@H](c2ccccc2)Oc2cc(Br)ccc2S(=O)(=O)N1Cc1ccc(Cl)cc1 | i | i | nt | i | i | i
COc1ccc(C)cc1NC(=O)CCC(=O)Nc1nnc(C2CCCCC2)s1 | i | i | i | i | i | i
Cn1cnc(S(=O)(=O)N2CCCCN3[C@H](CO)[C@@H](c4ccc(C#CC5CC5)cc4)[C@@H]3C2)c1 | nt | i | i | i | i | nt
CCN(CC)c1ccc(/C=N/NC(=O)c2cnccn2)cc1 | i | 11 | nt | i | i | i
Cc1ccc(OCc2nnc(N)s2)cc1 | i | i | nt | i | i | i
COc1ccc(N2CCN(CCCn3cnc4c(SC)ncnc43)CC2)cc1 | i | i | i | i | i | i
COc1cc(/C=C(\C#N)C(=O)c2c[nH]c3ccccc23)cc(OC)c1O | i | 17.2 | i | i | i | nt
C[C@@H]1CCCCO[C@@H](CN(C)Cc2ccc(C(F)(F)F)cc2)[C@H](C)CN([C@@H](C)CO)C(=O)c2cc(NC(=O)Nc3cccc4ccccc34)ccc2O1 | i | i | i | nt | i | i
COc1ccc(CNc2nn3c(-c4cccc(C(=O)N(C)C)c4)cnc3s2)cc1 | i | i | i | i | i | i
O=C(CN1C(=O)c2ccccc2S1(=O)=O)c1ccccc1F | 73 | i | i | i | nt | i
CN(C)CC#Cc1ccc([C@H]2[C@@H](CO)N3CCCCN(CC4CC4)C[C@H]23)cc1 | i | i | i | 66.8 | i | i
COC(=O)C1=C(C)N(Cc2ccccc2C(F)(F)F)C(=NCc2ccc3c(c2)OCO3)NC1c1cccc(F)c1 (centres undefined) | i | i | nt | i | i | 48.7
CCN1CCCC1CNC(=O)c1cc2c(C)nc3ccccc3c2o1 (centres undefined) | i | nt | i | nt | nt | i
SMILES | LGR2 antag | F508del corr | RAD54 branch | RAD52 anneal inh | EWS-Fli inh | INS-1E GSIS act
CNc1nc(Cl)nc2c1ncn2-c1ccccc1 | i | i | i | i | i | 86.8
COc1ccc(OCC2CNC(=O)O2)cc1 (centres undefined) | i | nt | nt | i | i | i
COCCNc1nc(NCCNC(C)=O)c2sc(-c3ccccc3)cc2n1 | i | i | i | i | i | nt
CNS(=O)(=O)c1ccc2c(c1)C(=O)c1cc(S(=O)(=O)NC)ccc1CC2 | i | i | i | i | i | i
O=c1[nH]nc(-c2cccs2)c2ccccc12 | i | i | i | i | i | 172
CC1CCCC(C)N1CCCNC(=O)C1CCCN(S(=O)(=O)N2CCCCC2)C1 (centres undefined) | i | i | i | i | i | i
O=C(/C=C/c1cccc(Cl)c1)c1ccc([N+](=O)[O-])o1 | 86.1 | i | i | i | 76.7 | i
Cc1cc(NC(=O)CSc2nc(=O)n(CCN(C)C)c3c2CCCC3)no1 | i | i | i | i | i | i
CCOc1ccc(N2CC(C(=O)Nc3ccc(S(=O)(=O)N4CCOCC4)cc3)CC2=O)cc1 (centres undefined) | nt | nt | i | nt | nt | nt
CN(C)CC#Cc1ccc([C@@H]2[C@H]3CN(CC4CC4)CCCCN3[C@H]2CO)cc1 | i | i | i | 73.7 | i | i
FC(F)(F)c1cccc(CC2CN(Cc3ccccc3)Cc3ccccc3N2c2cc(Cl)cc(Cl)c2)c1 (centres undefined) | 102.3 | i | i | i | 75.8 | nt
COc1ccc2[nH]c(C(=O)N/N=C/c3ccc(OC)c(O)c3)cc2c1 | i | 11.2 | nt | i | i | i
O=C(CCN1CCCCC1)N1CCc2c([nH]c3ccccc23)C1c1cccnc1 (centres undefined) | i | 8.9 | nt | i | i | i
O=c1[nH]c2ccccc2nc1-c1cccs1 | nt | nt | i | nt | nt | i
CCOC(=O)C(CNc1ccc(O)cc1)NC(=O)c1ccccc1 (centres undefined) | i | i | nt | i | i | i
CCc1ccc2c(c1)C(=O)C(=O)N2CCS(=O)(=O)c1ccccc1 | i | i | i | i | nt | i
c1ccc2cc(CCO[C@H]3CCCCO3)ncc2c1 | 55 | i | i | i | i | i
CCOc1ccc(-c2nc(CSCC(=O)N3CCN(c4cccc(OC)c4)CC3)c(C)o2)cc1 | i | i | i | i | 88 | i
CCC(C)(C)c1ccc(OCCCC[n+]2ccc(C)cc2)c(C(C)(C)CC)c1 | i | nt | nt | nt | nt | 559.6
CCOc1ccccc1NC(C)C(=O)Nc1cc(C(F)(F)F)ccc1N1CCOCC1 (centres undefined) | i | nt | nt | nt | nt | i
CCCCNC(=S)Nc1ccc(Cl)cc1 | i | nt | nt | i | 78 | i
COc1ccc(OC)c(S(=O)(=O)Nc2ccccc2SC)c1 | nt | nt | i | nt | nt | nt
